For 30 molecules, Potency results are on record in PubChem BioAssay (NCATS).

Inconclusive results are not listed. Where a call stands in place of a potency, no number is given. Active and inactive are the calls of the source. The call rests on the fitted dose curve; in most records, active means well fitted inhibition curve with a large enough effect; inconclusive means small, poorly fitted or top-dose-only effect; inactive means flat fitted curve, though single readings scatter. Peptide text beside a SMILES is read from it.
Potency means the concentration at half of the fitted maximal effect.

One experiment has as its system CP286. Put plainly: qHTS profiling for inhibitors of Plasmodium falciparum proliferation (AID 504749). Further: nearly all actives have a fitted effect of over 60% in size. The note with it: P. falciparum in erythrocytes, SYBR Green DNA, 72 h; series mostly up to 28.7 µM. Put shortly:
(§1)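 In a 72 h erythrocytic culture (37 C, humidified, 5% CO2) at 2.5% hematocrit and 0.3% starting parasitemia, compounds were tested; SYBR Green I in detergent lysis buffer stained parasite DNA overnight.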
(In general: In qHTS, concentration-response curves come from the screen itself.)
For `O=C1C(=O)c2ncccc2-c2cccnc21`, the Potency was 1000 nM (active).
Take `O=CCCCC=O`: the Potency entry is “inactive”.
On the same count and under the same terms, for `CCCCC(C)(O)C/C=C/[C@H]1[C@H](O)CC(=O)[C@@H]1CCCCCCC(=O)OC` (some centres not stated) the value was “inactive”.
On the same count and under the same terms, under `CC(C)(C)C(=O)OCOC(=O)[C@@H]1N2C(=O)[C@@H](N=CN3CCCCCC3)[C@H]2SC1(C)C` stands “inactive”; under `C[C@]12CCC(=O)C=C1CC[C@@H]1[C@@H]2[C@@H](O)C[C@@]2(C)[C@H]1CC[C@]2(O)C(=O)COP(=O)(O)O`, “inactive”.
On the same count and under the same terms, under `CCOc1ccc(N=Nc2ccc(N)cc2N)cc1` stands “inactive”; under `O=C(O)CCC(=O)C(=O)O`, “inactive”.
`CC1=CCC(C(C)(C)O)CC1` (configuration not stated): the Potency entry was “inactive”.
With `CO[C@H](C(=O)[C@@H](O)[C@@H](C)O)C1Cc2cc3cc(O[C@H]4C[C@@H](O[C@H]5C[C@@H](O)[C@H](O)[C@@H](C)O5)[C@@H](O)[C@@H](C)O4)c(C)c(O)c3c(O)c2C(=O)[C@H]1O[C@H]1C[C@@H](O[C@H]2C[C@@H](O[C@H]3C[C@](C)(O)[C@H](O)[C@@H](C)O3)[C@H](O)[C@@H](C)O2)[C@H](O)[C@@H](C)O1` (some centres not stated), the Potency is 89.1 nM (active).
As to `CCCCCCC(O)C/C=C/CCCCCCCC(=O)O` (configuration not stated), the Potency entry was “inactive”.
Take `Cc1ccccc1OCC(O)CNCCOc1ccc(C(N)=O)cc1` (configuration not stated): the Potency entry is “inactive”.
Same read-out and setting: under `IC(I)I` stands “inactive”; under `COC(F)(F)C(Cl)Cl`, “inactive”.
Still for that read-out and setting: for `Nc1c(N=Nc2ccc(-c3ccc(N=Nc4cc(S(=O)(=O)O)c5ccccc5c4N)cc3)cc2)cc(S(=O)(=O)O)c2ccccc12` the value was “inactive”; for `Cc1cc(C(=O)NNCc2ccccc2)no1`, “inactive”; for `CCOC(C)=O`, “inactive”.
On the same count and under the same terms, for `Cc1c(C)c2c(c(C)c1O)CC[C@@](C)(CCC[C@@H](C)CCC[C@@H](C)CCCC(C)C)O2` the value was “inactive”.
With `CCCCCCCC(=O)O`, the Potency entry is “inactive”.
Same read-out and setting: under `CC1(C)S[C@@H]2[C@H](NC(=O)[C@@H](NC(=O)N3CCNC3=O)c3ccccc3)C(=O)N2[C@H]1C(=O)O` stands “inactive”; under `O=C(COc1ccc(Cl)cc1)OCCNC12CC3CC(CC(C3)C1)C2`, “inactive”; under `C[C@]12O[C@H](C[C@]1(O)CO)n1c3ccccc3c3c4c(c5c6ccccc6n2c5c31)CNC4=O`, 224 nM (active).
The same measure, in the same setting: for `C[C@@H]1CCC2[C@@H](C)[C@@H](O)O[C@@H]3O[C@@]4(C)CC[C@@H]1[C@@]23OO4` (some centres not stated) the value was 2.5 nM (active); for `CC(=O)N[C@@H](CC(=O)O)C(=O)N[C@@H](CCC(=O)O)C(=O)O` (Ac-Asp-Glu-OH), “inactive”; for `COCC(=O)Nc1cc(Sc2ccccc2)ccc1N=C(NC(=O)OC)NC(=O)OC`, “inactive”.
As for `NC(=O)c1ncn(C2OC(CO)C(O)C2O)n1` (configuration not stated), the Potency entry was “inactive”.
Still for that read-out and setting: under `COc1ccc2c3c1O[C@H]1C[C@@H](O)C=C[C@@]31CCN(C)C2` stands “inactive”.

The subject of the next experiment is CP291. The description is as above. The following applies: P. falciparum in erythrocytes, SYBR Green DNA, 72 h; series mostly up to 28.7 µM. Put shortly: as §1
As to `C=C1C(=CC=C2CCC[C@@]3(C)[C@@H]2CC[C@H]3[C@H](C)CCCC(C)C)C[C@@H](O)C[C@@H]1O`, the Potency entry is “inactive”.
The same measure, in the same setting: for `O=C1C(=O)c2ncccc2-c2cccnc21` the value was 1690 nM (active); for `O=CCCCC=O`, “inactive”; for `CCCCC(C)(O)C/C=C/[C@H]1[C@H](O)CC(=O)[C@@H]1CCCCCCC(=O)OC` (some centres not stated), “inactive”.
Still for that read-out and setting: for `CC(C)(C)C(=O)OCOC(=O)[C@@H]1N2C(=O)[C@@H](N=CN3CCCCCC3)[C@H]2SC1(C)C` the value was “inactive”; for `C[C@]12CCC(=O)C=C1CC[C@@H]1[C@@H]2[C@@H](O)C[C@@]2(C)[C@H]1CC[C@]2(O)C(=O)COP(=O)(O)O`, “inactive”.
The same measure, in the same setting: for `CCOc1ccc(N=Nc2ccc(N)cc2N)cc1` the value was “inactive”.
Consider `CC1=CCC(C(C)(C)O)CC1` (configuration not stated), for which the Potency entry was “inactive”.
For `CO[C@H](C(=O)[C@@H](O)[C@@H](C)O)C1Cc2cc3cc(O[C@H]4C[C@@H](O[C@H]5C[C@@H](O)[C@H](O)[C@@H](C)O5)[C@@H](O)[C@@H](C)O4)c(C)c(O)c3c(O)c2C(=O)[C@H]1O[C@H]1C[C@@H](O[C@H]2C[C@@H](O[C@H]3C[C@](C)(O)[C@H](O)[C@@H](C)O3)[C@H](O)[C@@H](C)O2)[C@H](O)[C@@H](C)O1` (some centres not stated), the Potency was 1200 nM (active).
Same read-out and setting: for `CCCCCCC(O)C/C=C/CCCCCCCC(=O)O` (configuration not stated) the value was “inactive”.
The same measure, in the same setting: for `Cc1ccccc1OCC(O)CNCCOc1ccc(C(N)=O)cc1` (configuration not stated) the value was “inactive”.
As for `COC(F)(F)C(Cl)Cl`, the Potency result was “inactive”.
On the same count and under the same terms, under `Nc1c(N=Nc2ccc(-c3ccc(N=Nc4cc(S(=O)(=O)O)c5ccccc5c4N)cc3)cc2)cc(S(=O)(=O)O)c2ccccc12` stands “inactive”.
The same measure, in the same setting: for `Cc1cc(C(=O)NNCc2ccccc2)no1` the value was “inactive”; for `CC1(C)C(C=C(Cl)Cl)C1C(=O)OCc1cccc(Oc2ccccc2)c1` (configuration not stated), “inactive”; for `CCOC(C)=O`, “inactive”.
Still for that read-out and setting: under `Cc1c(C)c2c(c(C)c1O)CC[C@@](C)(CCC[C@@H](C)CCC[C@@H](C)CCCC(C)C)O2` stands “inactive”; under `CC1(C)S[C@@H]2[C@H](NC(=O)[C@@H](NC(=O)N3CCNC3=O)c3ccccc3)C(=O)N2[C@H]1C(=O)O`, “inactive”; under `O=C(COc1ccc(Cl)cc1)OCCNC12CC3CC(CC(C3)C1)C2`, “inactive”.
On to `O=C(O)c1cc(=O)c2c3nc4ccccc4oc-3cc(=O)c2[nH]1`, for which the Potency entry is “inactive”.
The same measure, in the same setting: under `C[C@]12O[C@H](C[C@]1(O)CO)n1c3ccccc3c3c4c(c5c6ccccc6n2c5c31)CNC4=O` stands 338 nM (active); under `C[C@@H]1CCC2[C@@H](C)[C@@H](O)O[C@@H]3O[C@@]4(C)CC[C@@H]1[C@@]23OO4` (some centres not stated), 4.3 nM (active); under `CC(=O)N[C@@H](CC(=O)O)C(=O)N[C@@H](CCC(=O)O)C(=O)O` (Ac-Asp-Glu-OH), “inactive”.
Turning to `COCC(=O)Nc1cc(Sc2ccccc2)ccc1N=C(NC(=O)OC)NC(=O)OC`, the Potency entry is “inactive”.
For `Nc1c(Br)cc(Br)cc1CNC1CCC(O)CC1` (configuration not stated), the Potency entry was “inactive”.
The same measure, in the same setting: under `COc1ccc2c3c1O[C@H]1C[C@@H](O)C=C[C@@]31CCN(C)C2` stands “inactive”.
